Screens from PubChem BioAssay.
Pf growth 48h – Primary qHTS for delayed death inhibitors of the malarial parasite plastid, 48 hour incubation; P. falciparum luciferase growth in erythrocytes, 48 h; Potency, µM (titrated, usually from 28.7 µM), inactives show at the highest dose activity change, negative = inhibition, usual class: inhibitors; 310,000 tested, 5.9% active; AID 504832, 2011; further: on the % scale 0 is the no-effect control and ±100 the full control effect
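Read-out is firefly luciferase luminescence from an integrated reporter in P. falciparum, so falling signal marks reduced parasite growth. Infected erythrocytes were at 2% hematocrit and 0.1% parasitemia (final) in Albumax-supplemented RPMI 1640.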
HCV inhibitor – qHTS Assay for Inhibitors of Hepatitis C Virus (HCV); AID 651820, 2012; 340,000 tested, 3.4% active; Potency, µM (doses to about 41.8 µM), without a hit: at the highest dose activity change, negative = inhibition, most hits filed as inhibitors; Huh7.5.1 HCVcc-Cre infection, luciferase reporter, 44 h; further: on the % scale 0 is the no-effect control and ±100 the full control effect
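Infectious HCVcc-Cre (~0.5 moi) was added to cells just after compound, with cells seeded 4 h earlier at 1,000 per well. Luciferase activity after 44 h culture reported infection; substrate was incubated 15 min at room temperature before reading.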
NS1 inh – qHTS Assay for Inhibitors of Influenza NS1 Protein Function; Potency, µM (doses to about 46.1 µM), for the others: at the highest dose activity, positive = more growth; 270,000 tested, 0.4% active; AID 2326, 2010; calls by dose curve; further: actives are rising curves; nearly all actives have a fitted effect of over 50% in size
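In this qHTS, NS1 from influenza A is expressed in budding yeast, where it slows growth. Cells are switched from glucose to 2% galactose medium (pH 6.0, -URA), treated with compound, and growth recovery is read at OD600.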
Vaccinia Venus – qHTS for Stage-Specific Inhibitors of Vaccinia Orthopoxvirus: Venus Reporter Primary qHTS. 330,000 tested, 0.46% active. Potency, µM (doses to about 36.5 µM), inactives show at the highest dose activity change, negative = inhibition, usual class: inhibitors. Vaccinia virus Venus reporter expression, fluorescence; calls by dose curve; tested in A549 cells; further: on the % scale 0 is the no-effect control and ±100 the full control effect; nearly all actives have a fitted effect of over 30% in size
Pf growth 96h – Primary qHTS for delayed death inhibitors of the malarial parasite plastid, 96 hour incubation; Potency, µM (series often up to 28.7 µM), for the others: at the top dose activity change, negative = inhibition, usual class: inhibitors; AID 504834, 2011; P. falciparum luciferase reporter growth, 96 h; 320,000 tested, 6.9% active; further: on the % scale 0 is the no-effect control and ±100 the full control effect
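Two-generation exposure (96 h) targets delayed-death phenotype. Reporter parasites carrying integrated firefly luciferase, in red cells at 2% hematocrit and 0.05% parasitemia final, kept at 37 C, 5% CO2; luminescence loss indicates inhibition.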
VACV mCherry inh – qHTS for Stage-Specific Inhibitors of Vaccinia Orthopoxvirus: mCherry Reporter Primary qHTS. AID 720579, 2013. Potency, µM (doses to about 36.5 µM), for inactives: at the highest dose activity change, negative = inhibition, most hits filed as inhibitors. 310,000 tested, 0.63% active. Vaccinia virus mCherry reporter infection, fluorescence; calls by dose curve; tested in A549 cells; further: on the % scale 0 is the no-effect control and ±100 the full control effect; nearly all actives have a fitted effect of over 35% in size
Starred values were filed as active, the others as inactive; i = inactive; ? = inconclusive; . = no result given; [ ] = remark or other dose. In the library only some 11% were active in any assay of this set; here they are far more common. Unless noted, the call rests on the fitted dose curve; in most records, active means well fitted inhibition curve with a large enough effect; inconclusive means small, poorly fitted or top-dose-only effect, or another doubt; inactive means no such curve, though single readings can be large or run the other way. Potency means the concentration at half of the fitted maximal effect.

SMILES | Pf growth 48h | HCV inhibitor | NS1 inh | Vaccinia Venus | Pf growth 96h | VACV mCherry inh
COc1cccc(Oc2coc3c(CN4CCOCC4)c(O)ccc3c2=O)c1 | -3% | 11% | ? | -3% | ? | .
COc1ccccc1NC(=O)Nc1ccc(NC(=O)c2ccccc2O)cc1 | -4% | 13µM* | -5% | . | 5% | .
COc1ccc(CNC(=O)CN(CC2CCCO2)C(=O)CNS(=O)(=O)c2ccc(F)cc2)cc1 (configuration not stated) | -2% | -5% | -8% | -6% | 10µM* | .
COc1cccc(C(=O)CC(C(=O)O)c2ccc(Cl)cc2)c1 (configuration not stated) | 6% | 6% | -5% | . | 16% | .
O=C1NC(c2ccccc2Cl)Nc2ccccc21 (configuration not stated) | 10% | -12% | 1% | . | 3%[5.75 µM] | .
COc1cc(C(=O)Nc2ccccn2)cc(OC)c1OC | 4% | 4% | 2% | -8% | 11%[5.75 µM] | i
C/C(=N\Nc1cc(C)nc(-c2ccccc2O)n1)c1ccccc1 | -86% | ? | 12% | -18% | ? | ?
Oc1ccc(C(c2nnnn2CCc2ccccc2)N2CCN(c3nc4ccccc4s3)CC2)cc1 (configuration not stated) | ? | 13µM* | -10% | -6% | ? | -11%
CSc1ccccc1-c1nnc(-c2ccc(Cl)cc2Cl)o1 | 54% | ? | -9% | -16% | 141% | i
Cc1nnc2ccc(-c3cccc(NS(=O)(=O)c4ccccc4Cl)c3)nn12 | 12µM* | 4% | . | -13% | ? | -16%
CCCN(C(=O)CSc1cc(-c2ccccc2)c2ccc(OC)cc2n1)C1CCS(=O)(=O)C1 (configuration not stated) | ? | -15% | 23% | -13% | 9.3µM* | -13%
Cc1ccc(Nc2cc(C)c3ccc(O)cc3n2)cc1C | ? | 10µM* | -52% | . | ? | .
Cc1sc2c(c1C)c(=O)nc1scc(CC(=O)O)n12 | . | 8% | 3% | . | -17% | .
CC(Nc1nc(-c2ccccc2O)nc2ccccc12)c1ccccc1 (configuration not stated) | ? | ? | 2% | -28% | ? | -1%
COc1ccc(C(=O)NCCc2ccc(C)cc2)cc1OC1CCN(C(C)=O)CC1 | -7% | 3% | 2% | -10% | 17% | -10%
COc1cccc(OC)c1C(=O)Nc1ccc(S(=O)(=O)N2CCCCC2)cc1 | -17% | -18% | 0% | -27% | 3.3µM* | -20%
O=C(CCN1CCN(c2ccc(Cl)cc2)CC1)Nc1ccccc1F | 59% | -2% | -18% | -19% | 2.9µM* | .
NC(=O)N/N=C/c1cn(-c2ccccc2)nc1-c1ccccc1 | -51% | -25% | . | -13% | ? | -14%
O=C(N/C(=C/C=C/c1ccccc1)C(=O)N1CCOCC1)c1ccccc1Cl | ? | -2% | . | . | ? | .
CCn1cc(C(=O)NCc2ccncc2)c(=O)c2cc(F)c(N3CCN(C(=O)c4ccco4)CC3)cc21 | 6.6µM* | ? | -12% | -9%[7.34 µM] | 10µM* | -12%[7.34 µM]
C[N+]1(C)CCC[C@@H](OC(=O)C(O)(c2ccccc2)c2ccccc2)C1 | 1%[12.8 µM] | . | . | . | 1%[12.8 µM] | .
Cc1cc(NC(=O)CSc2nnc(-c3ccc(Br)o3)n2Cc2ccccc2)no1 | ? | -26% | -4% | -12% | ? | .
COc1ccccc1CNC(=O)CSc1nc2ccccc2c(=O)n1CCCN1CCOCC1 | ? | -16% | -2% | -25% | 0% | -18%
NS(=O)(=O)c1ccc(NC(=O)COc2ccc(C(=O)c3ccc(F)cc3)cc2)cc1 | ? | 14µM* | ? | . | ? | .
O=C(N/N=C/c1ccc(O)c(O)c1)NC12CC3CC(CC(C3)C1)C2 | -20% | -19% | 1% | -10% | 7% | -23%
NC(=O)C[n+]1cccc(CNC(=O)c2ccc(OC(F)F)cc2)c1 | 31% | -2% | . | 0% | 27% | 4%
O=C(O)c1ccc(C2NCC(c3ccccc3Cl)c3c2[nH]c2ccccc32)cc1 (configuration not stated) | 0% | -6% | 11% | -4% | 18% | -1%
